{"source": "PubChem BioAssay AID602346", "about": "(Broad Institute, 2012)", "note": "Among all 340,000 compounds or so, about 1,200 (0.35%) were called active. The entries come from a sample that favours actives as a whole. Values without a mark were called inactive. No stated cut-off is given here; in the data, active means inhibition above about 50% (passing the limit was not always enough); inconclusive means no clear call, values can overlap the other calls; inactive means below about 31%.", "data": [{"assay": "blockers of Vif multimerization in cells – imaging, HEK293T, single point, primary screen (AID 602346)", "settings": "Vif self-association by quenched fluorescence, 24 h, at 7.49 µM, hits give high values", "values": [{"smiles": "COc1ccc(-c2nc3cc(C)ccn3c2NC2CCCCC2)cc1SC1CCCCC1", "inhibition": "-0.392%"}, {"smiles": "COc1ccc(C(NC(=O)C2CCN(CCCc3ccccc3)CC2)c2cccs2)cc1", "note": "(stereo not drawn)", "inhibition": "14.2%"}, {"smiles": "O=C(COC(=O)/C=C/c1ccc(Br)o1)Nc1cccc(S(=O)(=O)N2CCOCC2)c1", "inhibition": "72.1% (active)"}, {"smiles": "FC(F)(F)c1nnc2ccc(N3CCN(c4ccccc4)CC3)nn12", "inhibition": "19.6%"}, {"smiles": "Cc1ccc(CNC(=O)c2ccc3c(c2)S(=O)(=O)c2ccccc2C3=O)cc1", "inhibition": "5.37%"}, {"smiles": "CCc1nc2c(OCc3ccc(Cl)cc3Cl)cccn2c1N(C)C(=O)C(C)C", "inhibition": "-10.6%"}, {"smiles": "CC(C)=CCc1c(O)c(CC=C(C)C)c2occ(-c3ccc(O)cc3)c(=O)c2c1O", "inhibition": "6.99%"}, {"smiles": "COc1ccc(C2=NN(C(=O)c3cccnc3)C(c3ccccc3)C2)cc1", "note": "(stereo not drawn)", "inhibition": "-3.05%"}, {"smiles": "COc1ccc(Cc2nnc(SCC(=O)Nc3ccc(C)c(C)c3)o2)cc1OC", "inhibition": "3.15%"}, {"smiles": "CC1(C)CC(=O)C=C(NC2CC(C)(C)NC(C)(C)C2)C1", "inhibition": "65.2% (active)"}, {"smiles": "CC(C)(C)NC(=O)COC(=O)c1cc(Br)ccc1Cl", "inhibition": "-3.23%"}, {"smiles": "CC(C)(C)Oc1ncc(Br)c(OC(C)(C)C)n1", "inhibition": "61.1% (active)"}, {"smiles": "Cn1c(/C(C#N)=C2/CCCCCN2)nc2ccccc21", "inhibition": "5.07%"}, {"smiles": "Cc1ccc(C)c(N2CCN(S(=O)(=O)c3c(C)[nH]c(C)c3C(=O)N3CCCC3)CC2)c1", "inhibition": "1.25%"}, {"smiles": "O=C1[C@H]2[C@@H](c3ccc(C(F)(F)F)cc3)N[C@]3(CCCN(Cc4ccc(Br)cc4)C3=O)[C@H]2C(=O)N1Cc1ccccc1", "inhibition": "1.02%"}, {"smiles": "COC(=O)c1cc(S(=O)(=O)N2CCN(c3cc(C)ccc3C)CC2)c[nH]1", "inhibition": "51.4% (active)"}, {"smiles": "OC[C@@H]1CN(Cc2ccncc2)C[C@H](n2cnc3c(N4CCN(c5ccccc5)CC4)ncnc32)O1", "inhibition": "-25.2%"}, {"smiles": "COc1ccc(C(CNC(=O)COc2ccc([N+](=O)[O-])cc2)N2CCCCC2)cc1", "note": "(stereo not drawn)", "inhibition": "3.74%"}, {"smiles": "Cc1nc2c(OCc3ccc(Cl)cc3Cl)cccn2c1N(C)CC1CC1", "inhibition": "-14%"}, {"smiles": "CCOC(=O)C1CCCN(C(=O)c2ccc(C)c(F)c2)CC1", "note": "(stereo not drawn)", "inhibition": "-7.05%"}, {"smiles": "Cc1ccc(C(=O)NC(=S)NCCN2CCOCC2)cc1", "inhibition": "50.2% (active)"}, {"smiles": "CCc1nc2c(OCc3ccc(C(F)(F)F)cc3)cccn2c1N(C)C(=O)CC(C)C", "inhibition": "-5.03%"}, {"smiles": "COc1ccc(CC(NC(C)=O)C(=O)N2CCN(C(=O)Nc3cccc(Cl)c3)CC2)cc1OC", "note": "(stereo not drawn)", "inhibition": "50.1% (active)"}, {"smiles": "CCOC(=O)c1nc(Nc2ccc(C(=O)OC)cc2)c2ccccc2n1", "inhibition": "99.4% (active)"}, {"smiles": "CC(C)c1cc(N=O)cc(C(C)C)c1O", "inhibition": "3.46%"}, {"smiles": "CC1(Oc2ccccc2-c2ccno2)CCN(Cc2ccc(-c3ccccc3)o2)C1", "note": "(stereo not drawn)", "inhibition": "4.47%"}, {"smiles": "CC1(C(=O)NCC2CCOCC2)Cc2c(-c3cccc(C(N)=O)c3)ccnc2O1", "note": "(stereo not drawn)", "inhibition": "-1.25%"}, {"smiles": "CCC(CO)Oc1cc(NC(=O)c2cccc3ccccc23)c2ncn(C(C)C)c2c1", "note": "(stereo not drawn)", "inhibition": "1.25%"}, {"smiles": "COc1ccc(-c2nn(-c3ccccc3)cc2C(=O)Nc2nccs2)cc1OC", "inhibition": "52.9% (active)"}, {"smiles": "Cc1ccc(C(=O)Nc2nc3ccc(Cl)cc3s2)o1", "inhibition": "-31.1%"}, {"smiles": "CN(C)CCNC(=O)c1ccc(-c2cn3c(-c4ccc(Oc5ccccc5)cc4)cnc3cn2)cc1", "inhibition": "1.97%"}, {"smiles": "O=C(NCc1nnnn1-c1ccc(Cl)cc1)c1ccc([N+](=O)[O-])o1", "inhibition": "6.82%"}, {"smiles": "COCOCCn1cc(CN2CCS(=O)(=O)N(Cc3ccc(-c4ccccc4)cc3)C(CC(C)C)C2=O)nn1", "note": "(stereo not drawn)", "inhibition": "15.8%"}, {"smiles": "COc1cncc(-c2cnc3sc(NCCc4ccccn4)nn23)c1", "inhibition": "-4.71%"}, {"smiles": "CC(=O)Nc1cccc(-c2ccnc3c2CC(C)(C(=O)NCc2ccccc2)O3)c1", "note": "(stereo not drawn)", "inhibition": "-11.2%"}, {"smiles": "Cc1nc2c(OCC(=O)C(C)(C)C)cccn2c1N(C)Cc1cccs1", "inhibition": "-0.585%"}, {"smiles": "CCN(CC)S(=O)(=O)c1ccc2c3c(cccc13)C(=O)S2", "inhibition": "-0.161%"}, {"smiles": "Cc1cc2nc(-c3ccc(Cl)cc3)c(Cc3cccc(F)c3)n2c(C)c1Br", "inhibition": "16.2%"}, {"smiles": "O=C(NC(c1ccc(Cl)cc1)c1cnccn1)C1CCN(Cc2ccc(Cl)cc2)CC1", "note": "(stereo not drawn)", "inhibition": "26.5%"}, {"smiles": "COc1ccc(-c2ccc(CN3C(CC(C)C)C(=O)N(Cc4cn(CC5CCCCC5)nn4)CCS3(=O)=O)cc2)cn1", "note": "(stereo not drawn)", "inhibition": "-4.05%"}, {"smiles": "O=C(Nc1cccc(-n2cnnn2)c1)c1cccnc1", "inhibition": "1.28%"}, {"smiles": "O=C1OCC2=C1C(c1ccc(Cl)cc1)c1cc3c(cc1O2)OCO3", "note": "(stereo not drawn)", "inhibition": "-11.3%"}, {"smiles": "CC(C)N=C1CCCC1C(=S)SSC(=S)C1CCCC1=NC(C)C", "note": "(stereo not drawn)", "inhibition": "0.152%"}, {"smiles": "COc1ccc(C2C(C(C)=O)=C(O)C(=O)N2CCc2c[nH]c3ccccc23)cc1", "note": "(stereo not drawn)", "inhibition": "-11.5%"}, {"smiles": "COc1ccc(-c2cc(-c3ccc(N)cc3)nc(N)c2C#N)cc1OC", "inhibition": "-0.12%"}, {"smiles": "Cc1cc(C)c2c(-c3ccc(F)cc3)c(C#N)c(=O)n(C)c2n1", "inhibition": "54.6% (active)"}, {"smiles": "CCN(CC)CCN(C(=O)c1ccc2c(c1)CCCC2)c1nc2c(OC)cccc2s1", "inhibition": "-7.26%"}, {"smiles": "O=C(c1ccc(CS(=O)Cc2ccccc2Cl)o1)N1CCN(c2ccccc2)CC1", "note": "(stereo not drawn)", "inhibition": "2.07%"}, {"smiles": "FC(F)(F)c1nnc2c3ccccc3c(Cl)nn12", "inhibition": "78.3% (active)"}, {"smiles": "CC(C)(C)n1nc(Cc2cccc3ccccc23)c(C#N)c1N", "inhibition": "13.5%"}, {"smiles": "CCOC(=O)C1CCCN(C(=O)c2cc(-c3cccs3)oc2C)CC1", "note": "(stereo not drawn)", "inhibition": "-8.46%"}, {"smiles": "CCc1nc2ccc(C(=O)NCc3ccc(OC)cc3)cn2c1N(CC)Cc1cccc(Br)c1", "inhibition": "4.42%"}, {"smiles": "CCCNC(=O)C1(C)CCN(Cc2ccc(Cl)c(Cl)c2)C1", "note": "(stereo not drawn)", "inhibition": "3.78%"}, {"smiles": "CC(C)(C)CC(=O)Nc1nc(C(N)Cc2ccc(C(F)(F)F)cc2)cs1", "note": "(stereo not drawn)", "inhibition": "-2.15%"}, {"smiles": "COc1cccc(-c2cnc3c(NC(C)=O)cc(-c4cccc(NC(C)=O)c4)cn23)c1", "inhibition": "-4.77%"}, {"smiles": "O=C(c1ccco1)N1CCN(CCOc2ccccc2)CC1", "inhibition": "3.05%"}, {"smiles": "O=C(OC12CC3CC(CC(C3)C1)C2)c1ccc(NCc2cc(O)ccc2O)cc1", "inhibition": "8.83%"}, {"smiles": "CC(=O)Nc1ccc(NC(=O)COc2ccccc2C(=O)Nc2cccc(Cl)c2Cl)cc1", "inhibition": "146% (active)"}, {"smiles": "O=C(NCc1cccnc1)Nc1ccccc1F", "inhibition": "20.3%"}, {"smiles": "C=C1C(=O)[C@]23C[C@H]1CCC2[C@@]1(C)C(C[C@@H]3O)[C@](C)(C(=O)O)CC[C@@H]1O", "note": "(stereo partly drawn)", "inhibition": "12.6%"}, {"smiles": "COc1cccc(NC(=O)CSc2nnc(Cc3ccc(OC)c(OC)c3)o2)c1", "inhibition": "60.1% (active)"}, {"smiles": "CCCOc1ccccc1C1CC(=O)Nc2cc3c(cc21)OCO3", "note": "(stereo not drawn)", "inhibition": "-2.32%"}, {"smiles": "C[C@@H]1CCCCO[C@H](CN(C)Cc2ccccc2)[C@@H](C)CN([C@H](C)CO)C(=O)c2cc(NS(=O)(=O)c3ccc(Cl)cc3)ccc2O1", "inhibition": "8.14%"}, {"smiles": "COc1cccc(OCCOc2cccc(/C=N/n3cnnc3)c2)c1", "inhibition": "11.7%"}, {"smiles": "COc1ccc(N/C=C(\\C2OC(=O)c3ccccc32)[N+](=O)[O-])cc1", "note": "(stereo not drawn)", "inhibition": "50.1% (active)"}, {"smiles": "C#CCN(C[C@@H]1[C@@H](OC(=O)NC2CC2)[C@@H](OC(=O)NC2CC2)Cn2c(=O)ccc(=O)n21)S(=O)(=O)c1ccc(C)cc1", "inhibition": "-0.284%"}, {"smiles": "Cc1nc2c(OCc3ccc(Cl)cc3)cccn2c1N(C)Cc1cccs1", "inhibition": "-12.4%"}, {"smiles": "NC(c1ccccc1)c1csc(NC(=O)Nc2cccc(C(F)(F)F)c2)n1", "note": "(stereo not drawn)", "inhibition": "4.85%"}, {"smiles": "COc1ccc(C(C#N)=C2C=CC(=NO)c3ccccc32)cc1", "inhibition": "24.3%"}, {"smiles": "COc1ccc(-c2cc(NC=O)c3ncc(-c4cc(OC)c(OC)c(OC)c4)n3c2)c(OC)c1", "inhibition": "21.8%"}, {"smiles": "COc1ccc(O)c(C(=O)c2cnc3c(c2)c(-c2ccc(F)cc2)c(C#N)c(=O)n3C)c1", "inhibition": "1.06%"}, {"smiles": "COc1ccc(/C=C(\\C#N)c2c[nH]c3ccccc23)cc1", "inhibition": "52.1% (active)"}, {"smiles": "CCOc1ccccc1NC(=O)Cn1nnc(C(=O)NCc2cccs2)c1N", "inhibition": "62.1% (active)"}, {"smiles": "O=C(CCCN1C(=O)C(c2ccccc2)Oc2cccnc21)Nc1ccccc1Br", "note": "(stereo not drawn)", "inhibition": "6.43%"}, {"smiles": "COc1ccc(C(=O)N2CCCCC2c2cc(C(=O)Nc3ccccc3)no2)cc1", "note": "(stereo not drawn)", "inhibition": "13.8%"}, {"smiles": "NC(=S)NN=Cc1ccc(OC(=O)COc2cc(Cl)c(Cl)cc2Cl)cn1", "inhibition": "4.39%"}, {"smiles": "CN(c1ccccc1)S(=O)(=O)c1cc(C(=O)Nc2nc3ccccc3[nH]2)ccc1Cl", "inhibition": "-13.9%"}, {"smiles": "CC(C)OC(=O)c1ccc(NCc2cc(O)ccc2O)cc1Cl", "inhibition": "55.2% (active)"}, {"smiles": "COc1ccc(Br)c(Cn2c(C)c(C(=O)NCc3cccs3)sc2=O)c1", "inhibition": "1.02%"}, {"smiles": "O=c1[nH]c(=O)n(Cc2ccco2)c2c1C(C(F)(F)F)(C(F)(F)F)N=C(c1ccco1)N2", "inhibition": "51.3% (active)"}, {"smiles": "CCCN(CCC)c1nc2c(C)cccn2c(=O)c1/C=C1/SC(=S)N(Cc2ccco2)C1=O", "inhibition": "146% (active)"}, {"smiles": "CCOP(=O)(OCC)C(Cc1ccccc1)N=C(c1ccccc1)c1ccccc1", "note": "(stereo not drawn)", "inhibition": "-3.63%"}, {"smiles": "O=C(NC(c1ccc(-c2ccccc2)cc1)c1cnccn1)C1CCN(CCOc2ccc(Cl)cc2Cl)CC1", "note": "(stereo not drawn)", "inhibition": "4.85%"}]}]}
